Experimental data taken from PMC7862700, “An all-to-all approach to the identification of sequence-specific readers for epigenetic DNA modifications on cytosine”.

How the values were obtained:
Assay in all cases: DAPPL (digital affinity profiling via proximity ligation, sequencing); 10 mM Tris-HCl pH 7.5, 50 mM NaCl, 1 mM DTT, 4% glycerol, room temperature, 30 min; GST-TFs on glutathione beads, 16-mer random dsDNA library, 0.1% formaldehyde crosslink after washing; high values mean tight binding
Settings in all cases: protein: recombinant; tags: N-terminal GST; dsDNA, one strand shown
FLI1 = target: T1, FLI1 (Homo sapiens, UniProt Q01543 1-452)
T1 sequence: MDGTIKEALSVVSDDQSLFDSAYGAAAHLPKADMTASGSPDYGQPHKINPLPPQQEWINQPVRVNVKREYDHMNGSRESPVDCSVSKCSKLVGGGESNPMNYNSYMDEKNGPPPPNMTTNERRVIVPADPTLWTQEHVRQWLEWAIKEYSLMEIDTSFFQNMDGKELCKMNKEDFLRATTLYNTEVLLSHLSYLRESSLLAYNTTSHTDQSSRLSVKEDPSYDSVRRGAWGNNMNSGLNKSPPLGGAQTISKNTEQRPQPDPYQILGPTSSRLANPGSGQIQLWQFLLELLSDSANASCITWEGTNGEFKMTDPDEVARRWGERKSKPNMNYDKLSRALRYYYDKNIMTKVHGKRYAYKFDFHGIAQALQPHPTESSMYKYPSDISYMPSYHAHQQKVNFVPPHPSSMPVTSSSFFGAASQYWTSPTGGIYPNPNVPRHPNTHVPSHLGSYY
Method in brief: (§1)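 Sequencing on an Illumina NextSeq500 followed washing, crosslinking with 0.1% formaldehyde, proximity ligation (BsaI/T4 ligase, 1 h, 37 °C) and PCR amplification of pools that had been incubated for 30 min at room temperature with 200 nmole of a random double-stranded 16-mer DNA library in Tris/NaCl/DTT/glycerol buffer. Each pool held DNA-barcoded human transcription factors, expressed in yeast as GST fusions and captured on glutathione beads, plus a tag-only sample. Binding signal is a hexamer's read frequency for a factor divided by its frequency in the tag-only sample.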

ELK1 = target: T2, ELK1 (Homo sapiens, UniProt P19419 1-428)
T2 sequence: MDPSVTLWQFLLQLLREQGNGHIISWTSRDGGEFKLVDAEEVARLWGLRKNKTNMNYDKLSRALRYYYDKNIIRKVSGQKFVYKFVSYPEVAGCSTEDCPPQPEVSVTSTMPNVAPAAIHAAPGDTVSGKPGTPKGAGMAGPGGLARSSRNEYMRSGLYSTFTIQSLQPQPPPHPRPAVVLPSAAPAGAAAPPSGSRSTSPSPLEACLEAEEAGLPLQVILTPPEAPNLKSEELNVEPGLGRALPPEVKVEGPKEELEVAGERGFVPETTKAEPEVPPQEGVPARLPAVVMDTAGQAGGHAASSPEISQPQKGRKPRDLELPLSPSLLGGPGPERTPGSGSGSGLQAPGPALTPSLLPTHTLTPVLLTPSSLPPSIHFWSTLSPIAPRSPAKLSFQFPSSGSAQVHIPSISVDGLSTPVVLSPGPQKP
Method in brief: as §1

GABPA = target: T3, GABPA (Homo sapiens, UniProt Q06546 1-454)
T3 sequence: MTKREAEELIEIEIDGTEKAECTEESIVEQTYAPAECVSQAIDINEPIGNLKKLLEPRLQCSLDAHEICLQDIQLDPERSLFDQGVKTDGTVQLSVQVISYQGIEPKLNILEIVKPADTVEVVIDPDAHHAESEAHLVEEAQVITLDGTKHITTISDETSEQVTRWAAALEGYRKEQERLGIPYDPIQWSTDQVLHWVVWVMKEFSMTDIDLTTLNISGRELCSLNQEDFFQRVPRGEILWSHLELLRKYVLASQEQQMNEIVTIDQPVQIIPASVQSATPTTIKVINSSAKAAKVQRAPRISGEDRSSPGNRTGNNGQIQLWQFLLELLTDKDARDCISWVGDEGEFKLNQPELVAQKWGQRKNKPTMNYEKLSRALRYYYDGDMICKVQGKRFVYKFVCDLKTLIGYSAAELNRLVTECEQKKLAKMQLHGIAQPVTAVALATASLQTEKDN
Method in brief: as §1

ERG = target: T4, ERG (Homo sapiens, UniProt P11308 1-479)
T4 sequence: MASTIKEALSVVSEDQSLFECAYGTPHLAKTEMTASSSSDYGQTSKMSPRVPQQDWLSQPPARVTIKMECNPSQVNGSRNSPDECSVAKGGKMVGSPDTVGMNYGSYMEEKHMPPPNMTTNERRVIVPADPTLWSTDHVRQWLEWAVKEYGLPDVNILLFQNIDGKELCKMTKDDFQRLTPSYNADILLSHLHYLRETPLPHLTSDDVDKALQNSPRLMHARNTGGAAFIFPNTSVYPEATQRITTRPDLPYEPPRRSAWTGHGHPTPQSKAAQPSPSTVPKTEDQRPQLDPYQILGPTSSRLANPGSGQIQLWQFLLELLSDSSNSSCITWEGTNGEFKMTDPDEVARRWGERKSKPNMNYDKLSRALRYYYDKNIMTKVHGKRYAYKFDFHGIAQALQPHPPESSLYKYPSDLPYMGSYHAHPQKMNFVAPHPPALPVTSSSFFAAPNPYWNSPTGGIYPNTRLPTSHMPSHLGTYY
Method in brief: as §1

ELF1 = ELF1 (Homo sapiens, UniProt P32519 1-619)
Sequence of ELF1 (P32519 whole entry): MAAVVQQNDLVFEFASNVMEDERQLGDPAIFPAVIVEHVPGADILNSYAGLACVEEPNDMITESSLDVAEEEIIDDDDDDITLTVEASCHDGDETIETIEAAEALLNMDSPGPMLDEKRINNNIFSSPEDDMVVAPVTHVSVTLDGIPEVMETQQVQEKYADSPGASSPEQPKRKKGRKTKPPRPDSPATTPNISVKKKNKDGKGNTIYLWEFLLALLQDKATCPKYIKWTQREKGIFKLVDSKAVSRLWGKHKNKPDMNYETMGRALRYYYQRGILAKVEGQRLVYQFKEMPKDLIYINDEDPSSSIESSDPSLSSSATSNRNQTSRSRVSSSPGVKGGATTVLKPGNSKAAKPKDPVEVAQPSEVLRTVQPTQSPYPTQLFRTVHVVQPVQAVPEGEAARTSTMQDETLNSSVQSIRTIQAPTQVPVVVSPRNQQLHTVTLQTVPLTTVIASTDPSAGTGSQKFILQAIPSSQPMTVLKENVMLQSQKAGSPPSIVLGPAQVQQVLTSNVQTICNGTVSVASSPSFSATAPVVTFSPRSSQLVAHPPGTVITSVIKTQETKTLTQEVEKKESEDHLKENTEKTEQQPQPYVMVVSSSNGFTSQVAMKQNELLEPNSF
Method in brief: as §1

EHF = target: T5, EHF (Homo sapiens, UniProt Q9NZC4 1-300)
T5 sequence: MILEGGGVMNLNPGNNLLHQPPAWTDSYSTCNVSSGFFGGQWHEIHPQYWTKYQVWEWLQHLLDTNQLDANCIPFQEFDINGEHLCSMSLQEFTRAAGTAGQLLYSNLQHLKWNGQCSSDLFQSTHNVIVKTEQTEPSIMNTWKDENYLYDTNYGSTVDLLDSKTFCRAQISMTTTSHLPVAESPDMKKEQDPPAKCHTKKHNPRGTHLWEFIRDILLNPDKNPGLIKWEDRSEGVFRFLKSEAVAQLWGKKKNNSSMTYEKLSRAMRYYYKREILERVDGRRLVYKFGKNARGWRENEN
Method in brief: as §1

SPI1 = SPI1 (Homo sapiens, UniProt P17947 1-270)
Method in brief: as §1

FEV = target: T6, FEV (Homo sapiens, UniProt Q99581 1-238)
T6 sequence: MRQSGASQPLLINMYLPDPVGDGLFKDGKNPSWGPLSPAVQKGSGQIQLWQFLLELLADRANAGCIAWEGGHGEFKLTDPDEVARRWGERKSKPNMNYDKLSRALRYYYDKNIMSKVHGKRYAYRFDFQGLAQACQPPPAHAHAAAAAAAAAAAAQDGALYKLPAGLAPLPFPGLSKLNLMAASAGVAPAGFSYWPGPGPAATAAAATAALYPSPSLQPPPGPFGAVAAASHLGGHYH
Method in brief: as §1

ETV5 = ETV5 (Homo sapiens, UniProt P41161 1-510)
Sequence of ETV5 (P41161 whole entry): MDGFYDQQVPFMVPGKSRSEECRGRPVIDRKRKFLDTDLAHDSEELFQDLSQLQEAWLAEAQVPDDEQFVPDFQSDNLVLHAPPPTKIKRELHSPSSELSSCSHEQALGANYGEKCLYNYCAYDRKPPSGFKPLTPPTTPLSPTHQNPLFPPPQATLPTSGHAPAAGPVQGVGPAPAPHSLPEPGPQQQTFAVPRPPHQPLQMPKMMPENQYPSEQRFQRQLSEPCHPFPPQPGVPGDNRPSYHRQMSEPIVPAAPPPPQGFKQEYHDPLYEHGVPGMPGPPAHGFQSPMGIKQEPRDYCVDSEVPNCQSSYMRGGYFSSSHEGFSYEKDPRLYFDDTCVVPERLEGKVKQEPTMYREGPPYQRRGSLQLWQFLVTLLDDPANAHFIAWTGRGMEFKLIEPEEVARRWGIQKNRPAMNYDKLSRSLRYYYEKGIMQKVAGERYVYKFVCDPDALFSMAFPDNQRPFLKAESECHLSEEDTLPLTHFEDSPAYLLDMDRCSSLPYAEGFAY
Method in brief: as §1

SPIC = target: T7, SPIC (Homo sapiens, UniProt Q8N5J4 1-248)
T7 sequence: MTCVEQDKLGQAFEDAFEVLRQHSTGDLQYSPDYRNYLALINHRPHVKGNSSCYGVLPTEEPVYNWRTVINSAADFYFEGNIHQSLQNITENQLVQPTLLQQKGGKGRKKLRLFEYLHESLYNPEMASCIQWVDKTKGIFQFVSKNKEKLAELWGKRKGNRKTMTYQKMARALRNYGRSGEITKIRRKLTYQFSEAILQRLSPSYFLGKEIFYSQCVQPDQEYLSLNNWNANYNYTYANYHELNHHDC
Method in brief: as §1

ETV3L = target: T8, ETV3L (Homo sapiens, UniProt Q6ZN32 1-361)
T8 sequence: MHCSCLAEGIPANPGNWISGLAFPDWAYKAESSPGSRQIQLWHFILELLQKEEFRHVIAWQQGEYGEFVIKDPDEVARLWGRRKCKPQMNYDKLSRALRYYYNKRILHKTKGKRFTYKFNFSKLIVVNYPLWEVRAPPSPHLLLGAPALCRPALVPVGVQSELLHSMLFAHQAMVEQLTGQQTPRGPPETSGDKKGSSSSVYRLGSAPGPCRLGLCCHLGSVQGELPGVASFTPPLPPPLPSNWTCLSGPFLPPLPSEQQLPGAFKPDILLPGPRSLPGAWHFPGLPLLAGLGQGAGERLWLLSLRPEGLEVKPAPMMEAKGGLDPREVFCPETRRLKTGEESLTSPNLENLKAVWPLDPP
Method in brief: as §1

ETS2 = target: T9, ETS2 (Homo sapiens, UniProt P15036 1-469)
T9 sequence: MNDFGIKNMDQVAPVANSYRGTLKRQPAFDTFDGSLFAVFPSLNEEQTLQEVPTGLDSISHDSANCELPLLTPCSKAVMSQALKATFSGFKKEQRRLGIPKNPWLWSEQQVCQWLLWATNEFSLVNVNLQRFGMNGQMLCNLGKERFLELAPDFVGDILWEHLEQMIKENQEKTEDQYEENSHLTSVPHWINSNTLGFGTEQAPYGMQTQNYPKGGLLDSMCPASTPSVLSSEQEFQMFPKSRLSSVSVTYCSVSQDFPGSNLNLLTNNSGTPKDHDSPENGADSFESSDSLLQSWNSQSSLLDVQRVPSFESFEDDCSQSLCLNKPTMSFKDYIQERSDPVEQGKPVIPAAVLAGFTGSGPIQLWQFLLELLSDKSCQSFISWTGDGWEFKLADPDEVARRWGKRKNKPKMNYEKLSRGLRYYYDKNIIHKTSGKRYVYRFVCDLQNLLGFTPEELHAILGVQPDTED
Method in brief: as §1

SPDEF = target: T10, SPDEF (Homo sapiens, UniProt O95238 1-335)
T10 sequence: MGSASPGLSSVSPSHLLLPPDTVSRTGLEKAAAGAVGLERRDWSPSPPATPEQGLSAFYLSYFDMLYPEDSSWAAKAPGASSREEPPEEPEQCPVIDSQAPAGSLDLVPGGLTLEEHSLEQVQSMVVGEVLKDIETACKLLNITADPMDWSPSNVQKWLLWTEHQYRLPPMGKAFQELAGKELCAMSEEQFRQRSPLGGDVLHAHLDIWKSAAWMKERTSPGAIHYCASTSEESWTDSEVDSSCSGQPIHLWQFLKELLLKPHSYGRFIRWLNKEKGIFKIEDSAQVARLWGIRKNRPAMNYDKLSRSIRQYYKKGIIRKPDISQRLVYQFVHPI
Method in brief: as §1

ETV3 = target: T11, ETV3 (Homo sapiens, UniProt P41162-2 1-143)
T11 sequence: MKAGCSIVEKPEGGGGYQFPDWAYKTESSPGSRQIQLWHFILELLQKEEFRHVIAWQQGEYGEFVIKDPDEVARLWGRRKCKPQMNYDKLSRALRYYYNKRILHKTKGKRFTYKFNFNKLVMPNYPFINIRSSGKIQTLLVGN
Method in brief: as §1

SPIB = SPIB (Homo sapiens, UniProt Q01892 1-262)
Sequence of SPIB (Q01892 whole entry): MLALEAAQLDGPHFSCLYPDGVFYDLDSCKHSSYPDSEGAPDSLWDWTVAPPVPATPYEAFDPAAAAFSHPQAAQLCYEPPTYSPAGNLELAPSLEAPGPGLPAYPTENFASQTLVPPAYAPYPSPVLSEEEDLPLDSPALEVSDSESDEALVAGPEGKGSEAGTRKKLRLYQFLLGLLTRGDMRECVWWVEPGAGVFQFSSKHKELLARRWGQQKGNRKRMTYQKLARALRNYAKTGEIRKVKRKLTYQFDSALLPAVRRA
Method in brief: as §1

Sequence | binding signal (FLI1) | binding signal (ELK1) | binding signal (GABPA) | binding signal (ERG) | binding signal (ELF1) | binding signal (EHF) | binding signal (SPI1) | binding signal (FEV) | binding signal (ETV5) | binding signal (SPIC) | binding signal (ETV3L) | binding signal (ETS2) | binding signal (SPDEF) | binding signal (ETV3) | binding signal (SPIB)
ACTAGG | 1.03 fold enrichment (6-mer frequency, TF over GST control) | 1.1 fold enrichment (6-mer frequency, TF over GST control) | 1.09 fold enrichment (6-mer frequency, TF over GST control) | 1.03 fold enrichment (6-mer frequency, TF over GST control) | 1.08 fold enrichment (6-mer frequency, TF over GST control) | 1.04 fold enrichment (6-mer frequency, TF over GST control) | 1.07 fold enrichment (6-mer frequency, TF over GST control) | 1.02 fold enrichment (6-mer frequency, TF over GST control) | 1.03 fold enrichment (6-mer frequency, TF over GST control) | 1.21 fold enrichment (6-mer frequency, TF over GST control) | 1.04 fold enrichment (6-mer frequency, TF over GST control) | 1.08 fold enrichment (6-mer frequency, TF over GST control) | 1.1 fold enrichment (6-mer frequency, TF over GST control) | 1.03 fold enrichment (6-mer frequency, TF over GST control) | –
GGTATG | 1.01 fold enrichment (6-mer frequency, TF over GST control) | 1.03 fold enrichment (6-mer frequency, TF over GST control) | – | – | 1.01 fold enrichment (6-mer frequency, TF over GST control) | – | – | – | 1.01 fold enrichment (6-mer frequency, TF over GST control) | 1.22 fold enrichment (6-mer frequency, TF over GST control) | – | – | 1.02 fold enrichment (6-mer frequency, TF over GST control) | 1.02 fold enrichment (6-mer frequency, TF over GST control) | 1.02 fold enrichment (6-mer frequency, TF over GST control)
